18 compounds from PubChem BioAssay (NCATS) can be followed below.

One assay has as its system TAB113. Briefly: qHTS profiling for inhibitors of Plasmodium falciparum proliferation (AID 504749). Further: potency means the concentration at half of the fitted maximal effect. The conditions noted are these: P. falciparum in erythrocytes, SYBR Green DNA, 72 h; series mostly up to 28.7 µM. The essentials: (§1)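 Fluorescence of SYBR Green-bound parasite DNA, read at 485/535 nm, served as the growth measure. Infected erythrocytes were cultured with compound 72 h; artemisinin (0.29 uM) and DMSO wells defined the normalization range.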
Background: qHTS replaces the single test concentration by a dilution series.

For the next assay, the system named is TAB165. The assay is described as above. The conditions noted are these: P. falciparum in erythrocytes, SYBR Green DNA, 72 h; series mostly up to 28.7 µM. The essentials: as §1
A further assay deals with W2. The assay is described as above. The following applies: P. falciparum in erythrocytes, SYBR Green DNA, 72 h; series mostly up to 28.7 µM. A digest of the protocol:
as §1

Another assay relates to CRL-7250. Briefly: Cytotoxic Profiling of Annotated Libraries Using Quantitative High-Throughput Screening (AID 1296008). On max response: on the % scale 0 is the no-effect control and ±100 the full control effect. The following applies: Five cell lines viability, CellTiter-Glo ATP luminescence, 48-72 h; max response: active compounds read low. The essentials: (§2)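 Compounds were pin-transferred onto cells and incubated 48 or 72 hr at 37 degree Celsius, 95% humidity. CellTiter-Glo was added, plates sat 10 min at room temperature, then ATP-coupled luminescence was imaged as the viability read-out.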
A general note: ATP-based viability assays read luminescence as a measure of living cells.

The next assay concerns HEK293. The description is as above. The following applies: Five cell lines viability, CellTiter-Glo ATP luminescence, 48-72 h; max response: active compounds read low. A digest of the protocol: as §2
In assay [1] the test system is HaCat. The description is as above. The following applies: Five cell lines viability, CellTiter-Glo ATP luminescence, 48-72 h; max response: active compounds read low. The essentials: as §2
The subject of a further assay is KB-3-1. The assay is described as above. The conditions noted are these: Five cell lines viability, CellTiter-Glo ATP luminescence, 48-72 h; max response: active compounds read low. The essentials: as §2
A further assay relates to NIH3T3. The assay is described as above. The conditions noted are these: Five cell lines viability, CellTiter-Glo ATP luminescence, 48-72 h; max response: active compounds read low. The essentials:
as §2

Assay [2] concerns HACAT. Briefly: qHTS assay to identify novel small-molecules to repurpose for Merkel cell carcinoma treatment (AID 1296009). The conditions noted are these: MCC and control cell lines, CellTiter-Glo viability, 72 h; at 44.8 µM (top of the series) unless noted. A digest of the protocol: (§3)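 Luminescence from CellTiter-Glo, read 10 min after addition at room temperature, reported viability following a 72 hr, 37 degree celsius treatment with NPC or MIPE compounds in titration; values normalized to plate controls.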

Another assay concerns HEK293T. Described as above. The conditions noted are these: MCC and control cell lines, CellTiter-Glo viability, 72 h; at 44.8 µM (top of the series) unless noted. The essentials: as §3

Structures are written as SMILES. “And” between values parts separate entries of the source, which are not always exact repeats. Equal entries are not always repeated. Inconclusive results are not listed. Values without a mark were called inactive. The source made the active and inactive calls. The call rests on the fitted dose curve; in most records, active means well fitted inhibition curve with a large enough effect; inconclusive means small, poorly fitted or top-dose-only effect; inactive means flat fitted curve, though single readings scatter.
Further: nearly all actives have a fitted effect of over 60% in size.

Regarding `COc1ccc(S(=O)(=O)Nc2nnc(CC(C)C)s2)cc1`, the Potency entry with TAB113, in the assay on TAB165 and in the assay on W2 was “inactive” each time. In addition, the max response with CRL-7250 is 0.202%; in the assay with HEK293, -9.93%; in the assay with HaCat [1], -5.69%; in the assay with KB-3-1, -8.69% and 6.78%; with NIH3T3, -3.07%.

Take `Nc1cc(=O)[nH]c(N)n1`: the call in the assay with CRL-7250, with HaCat [1] and with HACAT [2] was inactive. In addition, the max response with HEK293 is 4.25%; with NIH3T3, -15.9%.

With `CC1(C)S[C@@H]2[C@H](NC(=O)Cc3ccccc3)C(=O)N2[C@H]1C(=O)O` (tested in a mixture with another compound), the compound was classed as inactive in the assay with CRL-7250, in the assay on HEK293, in the assay on NIH3T3 and in the assay with HEK293T. Besides, the max response with HaCat [1] is -1.15%.

On to `COc1ccccc1O`, for which the Potency result with TAB113, in the assay with TAB165 and with W2 was “inactive” each time. In addition, the max response in the assay with CRL-7250 was 3.64%; in the assay on HEK293, -17.2%; with HaCat [1] it was 3.89%; with NIH3T3, -2.65%.

Take `CN1[C@@H]2CC[C@H]1CC(OC(=O)C(O)c1ccccc1)C2` (some centres not stated): the max response in the assay with CRL-7250 was 1.28%; with HEK293, -8.16%. Moreover, the call with HaCat [1], with NIH3T3 and in the assay on HACAT [2] was inactive.

As to `Cn1cc[nH]c1=S`, in the assay on CRL-7250, the max response was 4.5%. Also, the outcome in the assay on HEK293, with HaCat [1], with NIH3T3, in the assay on HACAT [2] and in the assay with HEK293T was inactive.

With `Nc1ncnc2c1ncn2[C@@H]1O[C@H](CO)[C@@H](O)[C@H]1O`, the Potency entry in the assay with TAB113, in the assay on TAB165 and in the assay with W2 was “inactive” in each case. Further, the result in the assay on CRL-7250, in the assay with HaCat [1] and with HACAT [2] was inactive. Also, the max response in the assay on HEK293 is 1.55%; in the assay with KB-3-1, 15.4%.

With `NC(N)=NCCC[C@H](N)C(=O)O`, the outcome in the assay with CRL-7250, with HaCat [1] and in the assay on NIH3T3 was inactive. Moreover, the max response in the assay on HEK293 was -4.96%. Moreover, in the assay on HACAT [2], the outcome was “inactive [at 4.96 µM]”.

`O=C(O)c1ccccc1O`: the Potency result in the assay on TAB113, in the assay with TAB165 and in the assay with W2 was “inactive” throughout. In addition, the max response in the assay with CRL-7250 was 0.122%; in the assay on HaCat [1], 2.15%; with KB-3-1, 7.74% and -13.4%. For the same compound, the compound was called inactive in the assay with HEK293, in the assay with NIH3T3 and in the assay on HEK293T.

On to `Nc1ccc(S(=O)(=O)Nc2nccs2)cc1`, for which the Potency entry in the assay on TAB113, with TAB165 and with W2 was “inactive” in each case. Further, the max response in the assay on CRL-7250 was 0.415% and -2.54%; in the assay on HEK293, 3.95% and -4.18%; with HaCat [1], -0.23% and -23.1%; with NIH3T3, 0.16% and -3.65%.

As for `CCCCOC(=O)c1ccc(O)cc1`, the Potency entry in the assay on TAB113 and in the assay on TAB165 was “inactive” throughout. Moreover, the max response with CRL-7250 is 0.245%; in the assay on NIH3T3, -12.6%. In addition, the result in the assay with HEK293, with HaCat [1], in the assay with HACAT [2] and with HEK293T was inactive.

As for `Cc1cccc(C)c1NC(=O)CN(CC(=O)O)CC(=O)O`, the Potency entry with TAB113 and in the assay on TAB165 was “inactive” in each case. The max response in the assay on CRL-7250 is 0.46%; in the assay with NIH3T3, -7.57%. The compound was classed as inactive in the assay with HEK293, with HaCat [1], with HACAT [2] and in the assay on HEK293T.

As to `CCOC(=O)c1ccc(O)cc1`, the Potency result in the assay with TAB113, in the assay with TAB165 and with W2 was “inactive” in each case. The max response in the assay with CRL-7250 is -1.17%; in the assay on HaCat [1], -1.41%; in the assay with KB-3-1, -4.79%. Moreover, the result in the assay on HEK293, in the assay with NIH3T3 and with HEK293T was inactive.

As for `CCCCN1CCCC[C@H]1C(=O)Nc1c(C)cccc1C`, the Potency result with TAB113 and in the assay with TAB165 was “inactive” each time. For the same compound, the Potency in the assay with W2 was 6.75 µM (active). Besides, the max response was 2.72% and -2.26% in the assay on CRL-7250; -17.3% and -9.85% in the assay with HEK293; -56.1% in the assay on HaCat [1]; -0.105% and -0.406% in the assay on NIH3T3.

Take `NCCNCCNCCN`: the Potency entry with TAB113, with TAB165 and with W2 was “inactive” in each case. Also, the results for the max response in the assay on CRL-7250 and in the assay with NIH3T3 were 1.87% and -1.13%, respectively. Also, the outcome in the assay on HEK293, in the assay with HaCat [1], with HACAT [2] and with HEK293T was inactive.

For `N[C@@H](CSCCCO)C(=O)O`, the Potency result in the assay with TAB113, in the assay with TAB165 and with W2 was “inactive” throughout. The max response with CRL-7250 was -1.84%; in the assay with HaCat [1], 2.87%; with KB-3-1, -1.02%. Besides, the compound was classed as inactive in the assay on HEK293 and with NIH3T3. Moreover, the outcome in the assay with HEK293T is “inactive [at 17.4 µM]”.

In the case of `CC(O)CN(CCN(CC(C)O)CC(C)O)CC(C)O` (configuration not stated), the Potency result in the assay with TAB113, in the assay with TAB165 and in the assay with W2 was “inactive” in each case. For the same compound, in the assay with CRL-7250, the max response is 4.33%. Moreover, the outcome in the assay on HEK293, in the assay with HaCat [1], in the assay with NIH3T3, with HACAT [2] and with HEK293T was inactive.

Take `Nc1ccc(S(=O)(=O)Nc2ccc(Cl)nn2)cc1`: the Potency with TAB165 was 1 µM (active). Besides, in the assay with W2, the Potency result is “inactive”. The max response is -2.16% in the assay with CRL-7250; 0.946% with HaCat [1]; 14.3% and -6.92% in the assay on KB-3-1; 1.13% with NIH3T3. Moreover, the result in the assay on HEK293 and with HEK293T was inactive.
